The source of these data is PMC4336329 (PLoS ONE, 2015).

Screen size: about 310,000 compounds; about 14,000 (4.5%) showed an effect of 50% or more. The effect is printed as a negative number. The sample as a whole holds a higher share of strong results than the screen did.
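Note: peak tail current of the secondary pulse compared with the same well before compound.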

This experiment deals with human ether-à-go-go-related gene (hERG) potassium channel (human, UniProt Q12809). The experiment in a line: primary screen, population patch clamp on CHO cells stably expressing hERG; higher = less effect of the substance.
human ether-à-go-go-related gene (hERG) potassium channel, sequence (Q12809 whole entry, looked up): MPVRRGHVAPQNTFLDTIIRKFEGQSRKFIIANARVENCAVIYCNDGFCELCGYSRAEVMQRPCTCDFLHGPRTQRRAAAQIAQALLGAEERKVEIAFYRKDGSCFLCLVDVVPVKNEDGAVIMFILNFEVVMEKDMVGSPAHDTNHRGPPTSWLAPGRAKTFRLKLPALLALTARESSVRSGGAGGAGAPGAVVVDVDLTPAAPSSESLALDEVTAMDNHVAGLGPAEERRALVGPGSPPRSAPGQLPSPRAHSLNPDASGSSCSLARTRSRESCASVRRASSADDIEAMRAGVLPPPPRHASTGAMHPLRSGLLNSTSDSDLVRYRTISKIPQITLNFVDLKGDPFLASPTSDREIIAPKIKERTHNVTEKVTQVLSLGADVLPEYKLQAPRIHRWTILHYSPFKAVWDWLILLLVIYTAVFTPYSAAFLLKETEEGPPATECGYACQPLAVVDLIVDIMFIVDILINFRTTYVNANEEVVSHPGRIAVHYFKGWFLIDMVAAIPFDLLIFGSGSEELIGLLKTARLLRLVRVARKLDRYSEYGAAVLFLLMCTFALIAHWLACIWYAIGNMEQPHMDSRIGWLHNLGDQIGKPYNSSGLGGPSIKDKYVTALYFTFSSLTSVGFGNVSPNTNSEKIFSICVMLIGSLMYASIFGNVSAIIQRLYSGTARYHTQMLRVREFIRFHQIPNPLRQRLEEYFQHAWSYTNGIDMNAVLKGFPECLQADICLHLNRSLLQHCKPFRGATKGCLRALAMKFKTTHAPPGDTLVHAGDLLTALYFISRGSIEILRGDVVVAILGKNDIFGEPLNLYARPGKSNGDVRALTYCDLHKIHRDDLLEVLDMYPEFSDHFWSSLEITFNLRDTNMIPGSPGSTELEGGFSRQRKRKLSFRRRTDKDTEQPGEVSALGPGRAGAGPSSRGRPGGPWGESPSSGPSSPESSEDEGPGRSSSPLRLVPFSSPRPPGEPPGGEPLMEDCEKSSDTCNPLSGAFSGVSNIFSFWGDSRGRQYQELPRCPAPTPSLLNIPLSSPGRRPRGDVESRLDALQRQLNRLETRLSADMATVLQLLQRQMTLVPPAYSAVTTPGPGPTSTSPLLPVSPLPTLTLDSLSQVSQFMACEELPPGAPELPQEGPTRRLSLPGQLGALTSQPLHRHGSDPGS
In the case of `O=C(NCc1cccnc1)c1cccc(-c2cc3ccccc3oc2=O)c1`, the “hERG current change (%, negative = inhibition) at 10uM” value is reported as -63.9%. Regarding `O=c1[nH]c2ccccc2n1C1CCN(CCCC(c2ccc(F)cc2)c2ccc(F)cc2)CC1`, the “hERG current change (%, negative = inhibition) at 10uM” value is recorded as -77.6%.

Regarding `CCN(CC)CCN(C(=O)C1=COCCO1)c1nc2cc(C)cc(C)c2s1.Cl`, the “hERG current change (%, negative = inhibition) at 10uM” value is given as -69%.

As for `Cc1ccc(CN(C(=O)c2cc(=O)c3cc(C)cc(C)c3o2)C2CCS(=O)(=O)C2)cc1` (stereo not shown), the “hERG current change (%, negative = inhibition) at 10uM” value is on record as -32.1%. Next, `N/C(=N\OC(=O)c1ccc(F)cc1)c1ccc(Br)cc1`: 15.4%.

In the case of `CCN(CC)c1cc(C)c2cc(NC(=O)c3cccs3)ccc2n1`, the “hERG current change (%, negative = inhibition) at 10uM” value is given as -72.2%. The value for `CCN(CC(=O)Nc1cccc(F)c1)Cc1nc2ccccc2c(=O)[nH]1` was -31.7%; that for `CCN(CC)CCC(c1ccc2c(c1)OCO2)c1c(OC)cc(OC)c2ccc(=O)oc12` (stereo not shown) was -46.2%; that for `Cc1ccc(CC(=O)Nc2cccc([N+](=O)[O-])c2)cc1` was 15.8%. Next, `O=C(CN1CCOCC1)Nc1ccc(F)cc1`: 2.97%; `CCN(CC)CCCNc1nc2cc(OC)c(OC)cc2c2nc(-c3ccccc3)nn12`: -7.77%.

Regarding `CCO[C@@H]1OC(C(=O)N2CCOCC2)=C[C@H](c2cn(C(C)=O)c3ccccc23)[C@H]1CCCO`, the “hERG current change (%, negative = inhibition) at 10uM” value is recorded as -20.3%.

As to `CCOc1ccccc1CNC(=O)c1ccc(Sc2ccc(Cl)cc2)c(NC(C)=O)c1`, the “hERG current change (%, negative = inhibition) at 10uM” value stood at -19.4%.

With `CCCN1CCC(=O)N([C@H](CO)c2ccccc2)CC1`, the “hERG current change (%, negative = inhibition) at 10uM” value is recorded as 9.36%. Take `Cc1ccccc1OCCC(=O)N(Cc1ccccc1)c1c(N)n(Cc2ccccc2)c(=O)[nH]c1=O`: the “hERG current change (%, negative = inhibition) at 10uM” value is -7.3%. The value for `O=S(=O)(c1ccc(Cl)cc1)c1nc(-c2ccccc2F)oc1NCCN1CCOCC1` was -67%; that for `COc1cnn(-c2ccc(Br)cc2)c(=O)c1SCc1ccccc1` was -65.6%. The value for `CC(C)CCN1CC(C(=O)N2CCN(c3ccc(F)cc3)CC2)CC1=O` (stereo not shown) was -25.4%; that for `Cn1cc(CN2CCC(C(=O)Nc3cccc(-c4cccc(F)c4)c3)CC2)cn1` was -67.4%; that for `CC(=O)N1CCN(C(=O)CCc2nc3ccccc3c(=O)[nH]2)CC1` was 2.7%. In the case of `Cl.c1ccc(-c2nc(NCCCn3ccnc3)c3oc4ccccc4c3n2)cc1`, the “hERG current change (%, negative = inhibition) at 10uM” value came to -4.89%. For the compound `O=C(CSc1nnc(COc2ccccc2Cl)o1)NC(=O)NCc1ccco1`, the “hERG current change (%, negative = inhibition) at 10uM” value was determined as -8.18%. Next, `O=C1CN(Cc2nc3cc(Cl)ccc3c(=O)[nH]2)CCN1`: 25.4%. Turning to `O=C(CSc1nnnn1C1CCCCC1)Nc1cccc(NC(=O)c2ccco2)c1`, the “hERG current change (%, negative = inhibition) at 10uM” value is given as -27.8%. The value for `O=C(NCc1ccc(Cl)cc1)NCC(F)(F)F` was 7%; that for `O=C(NCCc1ccc(Cl)cc1)C1CCCN(c2ncnc3c2nc2n3CCCCC2)C1` (stereo not shown) was -57.2%; that for `COCCN(C(=O)c1ccccc1)c1nc(-c2ccc(OC)cc2)cs1` was 28.5%. The value for `Cc1ccc(NC2CC(=O)N(c3ccc(C)cc3)C2=O)cc1` (stereo not shown) was -0.727%; that for `CCn1c(SC/C=C/c2ccccc2)nnc1-c1cccs1` was -66.3%.

Regarding `CCCCCn1cnnc1SCC(=O)c1ccc2c(c1)OCO2`, the “hERG current change (%, negative = inhibition) at 10uM” value was -27.9%. Turning to `COc1ccc(C2(C(=O)Nc3ccc(C)c(C)c3)CCOCC2)cc1`, the “hERG current change (%, negative = inhibition) at 10uM” value was 6.97%. The value for `COC(=O)c1ccc(Oc2cc(C)nc(-n3nc(C)cc3C)n2)cc1` was -22.4%; that for `O=c1[nH]n(-c2ccc([N+](=O)[O-])cc2)c(=O)c2ccccc12` was 5.47%; that for `NC(=O)c1ccccc1NC(=O)/C=C/c1c(Cl)cccc1Cl` was -31.3%. For `O=C(Nc1nnc(C2=COCCO2)o1)c1ccc(Br)cc1`, the “hERG current change (%, negative = inhibition) at 10uM” value was -0.63%.

Consider `Cn1c(SCC(=O)NCc2ccco2)nc2ccccc2c1=O`, for which the “hERG current change (%, negative = inhibition) at 10uM” value was -23.6%. Next, `COc1cc(NC(=O)Cc2ccccc2)cc(OC)c1`: -4.79%; `COC(C(=O)Nc1ccc(F)cc1)c1ccccc1` (stereo not shown): -0.691%. The value for `CS(=O)(=O)c1ccc(C(=O)NC2CCCCC2)cc1` was 12.1%.

On to `CC(C)=CCCC1=CCC2C(=O)NNC(=O)C2C1` (stereo not shown), for which the “hERG current change (%, negative = inhibition) at 10uM” value stood at 9.53%. Next, `Brc1ccc(OCc2ccccc2)c(CNCc2ccncc2)c1.Cl`: -19.9%; `CC(=O)Nc1ccc(NC(=O)C(C)OC(=O)C(C)SCC(=O)Nc2ccc(F)cc2)cc1` (stereo not shown): 12%; `Cc1ccc(CN2CCN(Cc3cc(=O)c4ccccc4[nH]3)CC2CCO)o1` (stereo not shown): -30.8%.
